From PubChem
Many of the other results were omitted from the sample, so hits are more common in it than they were.
TDP1 cell noCPT = qHTS for Inhibitors of human tyrosyl-DNA phosphodiesterase 1 (TDP1): qHTS in cells in absence of CPT; Potency, µM (titrated, usually from 46.2 µM), hits mostly inhibitors; DT40 Tdp1-/- hTDP1 cells, no CPT, ATP luminescence, 48 h; hit rate 15% among 420,000; also: nearly all actives have a fitted effect of over 55% in size
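Growth kinetics read by CellTiter-Glo luminescence after ≥48 hr at 37 °C. Cells: DT40 Tdp1-/- stably carrying human TDP1, 400 per well, compound exposure in the absence of CPT (DMSO vehicle).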
ALOX12 inh = ALOX12 (human) lipoxygenase inhibition | P18054 | purified 12hLO, xylenol orange hydroperoxide absorbance | Potency, µM (highest dose often 108 µM), usual class: inhibitors | hit rate 1.1% among 580,000
Target sequence (P18054 whole entry, looked up): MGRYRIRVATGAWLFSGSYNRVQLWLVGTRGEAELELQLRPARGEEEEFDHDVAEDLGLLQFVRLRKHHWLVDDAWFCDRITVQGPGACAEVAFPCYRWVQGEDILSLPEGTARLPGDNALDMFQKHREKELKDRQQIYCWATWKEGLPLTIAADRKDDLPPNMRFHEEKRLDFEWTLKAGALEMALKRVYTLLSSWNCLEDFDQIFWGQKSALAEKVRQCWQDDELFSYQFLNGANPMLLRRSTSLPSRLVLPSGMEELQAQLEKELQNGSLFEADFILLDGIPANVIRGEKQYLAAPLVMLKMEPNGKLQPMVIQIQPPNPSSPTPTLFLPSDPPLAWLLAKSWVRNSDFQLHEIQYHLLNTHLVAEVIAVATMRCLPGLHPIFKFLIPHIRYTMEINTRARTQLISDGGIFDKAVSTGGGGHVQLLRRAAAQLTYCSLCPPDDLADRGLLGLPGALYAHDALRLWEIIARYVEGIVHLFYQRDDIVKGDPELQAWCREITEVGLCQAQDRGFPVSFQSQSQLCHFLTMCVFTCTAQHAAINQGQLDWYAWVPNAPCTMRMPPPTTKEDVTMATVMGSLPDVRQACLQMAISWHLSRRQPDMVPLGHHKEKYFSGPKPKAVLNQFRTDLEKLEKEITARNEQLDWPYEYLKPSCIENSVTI
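Hydroperoxide product was detected by ferrous iron/xylenol orange as the 573 to 405 nm absorbance ratio. Arachidonic acid at 40 uM (final) was turned over for 30 min at room temperature by 150 nM human 12hLO, pH 7.0 Hepes buffer, after 15 min compound preincubation.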
IL1B secr inh = inflammasome signaling inhibition, IL-1 beta readout; THP-1 LPS/ATP IL-1B secretion, AlphaLISA, 16 h; active compounds read low; activity change, % at 57.5 µM; hit rate 4.7% among 360,000; AID 743279; in the data active = activity change below about -50%; inconclusive = mostly about -30% to -49%
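Secreted IL-1B measured by AlphaLISA bead assay after 16 h compound exposure of THP-1 cells; compounds (final up to 57.5 uM) added 1 h before LPS (250 ng/mL) and ATP (1.25 mM) stimulation; lower signal means less secretion.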
DT40 TDP1 CPT = DT40-hTDP1 cell growth loss with CPT; chicken DT40 Tdp1-/-;hTDP1 cells + 20 nM CPT, ATP luminescence, 48 h; Potency, µM (titrated, usually from 46.2 µM), hits mostly inhibitors; hit rate 12% among 420,000; AID 686979; also: nearly all actives have a fitted effect of over 55% in size
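Chicken DT40 Tdp1-/- cells stably complemented with human TDP1 were seeded at 400 cells/well in medium containing 20 nM camptothecin, exposed to pin-transferred compounds, and grown at 37 °C for at least 48 hr. Viability was read as ATP luminescence.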
HT1080NT lethal = kills 2HG-producing HT-1080-NT fibrosarcoma cells; hit rate 1.6% among 360,000; AID 686970; Potency, µM (top dose mostly 46.1 µM), usual class: cytotoxic; HT-1080-NT fibrosarcoma viability, CellTiter-Glo ATP luminescence, 48 h;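 also: NT is the 2HG producing partner of a matched IDH1 knockdown line; nearly all actives have a fitted effect of over 55% in size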
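Compounds were tested in concentration-response format on HT-1080-NT cells for 48 hours at 37 degrees C. Cell viability came from CellTiter-Glo luminescence; curves were classified by r2, response magnitude and activity.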
HT1080 IDH1KD tx = HT-1080 IDH1 knockdown cell toxicity (counter line); HT-1080 IDH1 knockdown viability, ATP luminescence, 48 h; hit rate 2% among 360,000; Potency, µM (series often up to 46.1 µM), most hits filed as cytotoxic
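Viability of IDH1-knockdown HT-1080 fibrosarcoma cells was assessed by CellTiter-Glo after 48 h at 37 °C with titrated compound; concentration-effect curves were classified by fit quality and response size.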
Numbers stand for hits. Unless noted, calls follow the shape of the dose curve; as a rule, active = well fitted curve in the direction sought with a large enough effect; inconclusive = small, poorly fitted or top-dose-only effect, or another doubt; inactive = no such curve, though single readings can be large; an effect the other way counts as inactive or inconclusive.

What do the screens show for `CN=C1S/C(=C\c2sccc2C)C(=O)N1C`?
ALOX12 inh: inactive

Results for COc1ccc2nc(NC(=O)C3CCCN(S(=O)(=O)c4cccc5nsnc45)C3)sc2c1 (stereo unspecified) ?
TDP1 cell noCPT: 16µM; ALOX12 inh: inactive; IL1B secr inh: inconclusive; DT40 TDP1 CPT: inconclusive; HT1080NT lethal: inactive; HT1080 IDH1KD tx: inactive

What do the screens show for `COc1ccccc1CNc1cc(-c2ccccc2C)ncn1`?
TDP1 cell noCPT: 4.1µM; ALOX12 inh: inconclusive; DT40 TDP1 CPT: 4.1µM

What do the screens show for `Cc1cc(C(=O)NCCC2=CCCCC2)cs1`?
ALOX12 inh: inactive

How did CN(C)c1nc(N2CCC(O)(c3cccnc3)CC2)ncc1F do in these assays?
ALOX12 inh: inactive

How did O=C(CCCN1C(=O)/C(=C/c2cccc(Br)c2)SC1=S)NCCCN1CCOCC1 do in these assays?
TDP1 cell noCPT: inconclusive; ALOX12 inh: inconclusive; IL1B secr inh: -96.4; DT40 TDP1 CPT: 25.9µM; HT1080NT lethal: inconclusive; HT1080 IDH1KD tx: inconclusive

What do the screens show for `Cc1occc1C(=O)N/N=C/C1=C(N2CCOCC2)C(=C/c2ccc(Cl)cc2Cl)/CC1`?
TDP1 cell noCPT: 7.3µM; ALOX12 inh: inactive; IL1B secr inh: inactive; DT40 TDP1 CPT: 5.8µM; HT1080NT lethal: inactive; HT1080 IDH1KD tx: inactive

What do the screens show for `Nc1nc2ncc(=O)[nH]c2c(=O)[nH]1`?
TDP1 cell noCPT: 15µM; DT40 TDP1 CPT: inactive

What do the screens show for `CCOc1cc(/C=N/N=C(N)N)ccc1OCc1ccc(Cl)cc1`?
TDP1 cell noCPT: 16.4µM; ALOX12 inh: inconclusive; IL1B secr inh: -108.4; DT40 TDP1 CPT: 14.6µM; HT1080NT lethal: inconclusive; HT1080 IDH1KD tx: inconclusive

Results for COCCCNC(=O)N1CCc2nn(CC3CC3)c(=O)n2CC1 ?
ALOX12 inh: inactive

What do the screens show for `CSc1nnnn1-c1ccc(Cl)cc1`?
TDP1 cell noCPT: inactive; ALOX12 inh: inactive; IL1B secr inh: inactive; DT40 TDP1 CPT: inactive; HT1080NT lethal: inactive; HT1080 IDH1KD tx: inactive

What do the screens show for `O=C1CSC2(C(=O)N(Cc3cccc(F)c3)c3ccccc32)N1c1cccc(C(F)(F)F)c1` (stereo unspecified)?
ALOX12 inh: inactive

What do the screens show for `OCC(O)C[n+]1cccc(Br)c1` (stereo unspecified)?
TDP1 cell noCPT: inactive; DT40 TDP1 CPT: inactive

How did COc1ccc2c(c1)sc(N)[n+]2Cc1cc(C)cc2cccnc12 do in these assays?
TDP1 cell noCPT: 2.59µM; ALOX12 inh: inactive; IL1B secr inh: -52.1; DT40 TDP1 CPT: 4.61µM; HT1080NT lethal: inconclusive; HT1080 IDH1KD tx: 5.17µM

Results for Cc1cccc(-c2n[nH]c(=S)n2C)c1 ?
TDP1 cell noCPT: inactive; ALOX12 inh: inconclusive; IL1B secr inh: inactive; DT40 TDP1 CPT: inactive; HT1080NT lethal: inactive; HT1080 IDH1KD tx: inactive

What do the screens show for `CC1(C)OC2CC3C4CC(F)C5=CC(=O)C=CC5(C)C4(F)C(O)CC3(C)C2(C(=O)CO)O1` (stereo unspecified)?
TDP1 cell noCPT: inactive; ALOX12 inh: inactive; IL1B secr inh: -50; DT40 TDP1 CPT: inactive; HT1080NT lethal: inconclusive; HT1080 IDH1KD tx: inactive

Results for CCS(=O)(=O)Nc1ccc(N(C)CCCc2c(C)nn(C)c2C)c(C(=O)O)c1 ?
ALOX12 inh: inactive

How did O=C(CSc1nnnn1-c1ccc(O)cc1)c1cc2ccccc2o1 do in these assays?
TDP1 cell noCPT: inconclusive; ALOX12 inh: inactive; IL1B secr inh: inactive; DT40 TDP1 CPT: 13µM; HT1080NT lethal: inactive; HT1080 IDH1KD tx: inactive

Results for CCN(CC)CCC(c1cc(OC)c(OC)c(OC)c1)c1c(O)cc(OC)cc1OC (stereo unspecified) ?
TDP1 cell noCPT: inconclusive; ALOX12 inh: inactive; IL1B secr inh: inactive; DT40 TDP1 CPT: inconclusive; HT1080NT lethal: inactive; HT1080 IDH1KD tx: inactive

How did Cc1nc(COc2ccc(C(=O)Nc3ccccc3N3CCOCC3)cc2)cs1 do in these assays?
TDP1 cell noCPT: 14.6µM; ALOX12 inh: inactive; IL1B secr inh: inconclusive; DT40 TDP1 CPT: inconclusive; HT1080NT lethal: inactive; HT1080 IDH1KD tx: inactive

How did COc1cccc(-c2cc(NCc3ccccc3)ncn2)c1 do in these assays?
TDP1 cell noCPT: inconclusive; ALOX12 inh: inactive; DT40 TDP1 CPT: inconclusive

What do the screens show for `CCCC(=O)N(Cc1cc(=O)[nH]c2ccccc12)c1cccc(C)c1`?
TDP1 cell noCPT: inconclusive; ALOX12 inh: inactive; IL1B secr inh: inactive; DT40 TDP1 CPT: inactive; HT1080NT lethal: inactive; HT1080 IDH1KD tx: inactive

What do the screens show for `COc1ccc(C2=CN(Cc3ccccc3)C(c3ccccc3)CC2=O)cc1` (stereo unspecified)?
TDP1 cell noCPT: inconclusive; ALOX12 inh: inconclusive; IL1B secr inh: inactive; DT40 TDP1 CPT: inconclusive; HT1080NT lethal: inconclusive; HT1080 IDH1KD tx: inconclusive

How did CCOC(=O)C1=CCN(S(=O)(=O)c2ccc(Br)cc2)C1c1cccc(C)c1 (stereo unspecified) do in these assays?
TDP1 cell noCPT: 26µM; ALOX12 inh: inactive; IL1B secr inh: inactive; DT40 TDP1 CPT: inconclusive; HT1080NT lethal: inconclusive; HT1080 IDH1KD tx: inconclusive

What do the screens show for `Cc1c(Cl)cccc1NC(=O)CCS(=O)(=O)c1cccc2nsnc12`?
TDP1 cell noCPT: inconclusive; ALOX12 inh: inactive; DT40 TDP1 CPT: 15µM

What do the screens show for `O=C(Nc1ccc(OC(F)F)cc1)c1ncc(Cl)c(Cl)c1Cl`?
TDP1 cell noCPT: inactive; ALOX12 inh: inactive; IL1B secr inh: -157.6; DT40 TDP1 CPT: inactive; HT1080NT lethal: inactive; HT1080 IDH1KD tx: inactive

Results for Cc1ccc(C(=O)Nc2cccnc2Oc2ccccc2)cc1F ?
ALOX12 inh: inactive

Results for COc1ccc(OC)c(NC(=O)c2cc(-c3cc(Cl)ccc3O)n[nH]2)c1 ?
TDP1 cell noCPT: 12µM; ALOX12 inh: inactive; IL1B secr inh: inconclusive; DT40 TDP1 CPT: 18µM; HT1080NT lethal: inactive; HT1080 IDH1KD tx: inconclusive

What do the screens show for `CC(C)CN1CCC[C@H]1c1nc(-c2ccnc(N3CCOCC3)c2)no1`?
ALOX12 inh: inactive

What do the screens show for `S=C(c1ccc(-c2ccccc2Cl)o1)N1CCCCC1`?
TDP1 cell noCPT: 16µM; ALOX12 inh: inconclusive; IL1B secr inh: inactive; DT40 TDP1 CPT: inconclusive; HT1080NT lethal: inactive; HT1080 IDH1KD tx: inactive

How did Cc1ccc(S(=O)(=O)N2CCCC2C(=O)NCc2ccc3c(c2)OCO3)cc1 (stereo unspecified) do in these assays?
TDP1 cell noCPT: inconclusive; ALOX12 inh: inactive; IL1B secr inh: inactive; DT40 TDP1 CPT: inactive; HT1080NT lethal: inactive; HT1080 IDH1KD tx: inactive
